Results taken from the supplement of paper PMC6555819.

Tests used:
Experiment in all cases: PBM binding z-score (relative to random genomic background probes); higher = stronger binding; sequences stand for … in GC…GCGATTGACAGCGTAGAATGAAGG
[1] = system: FXR:RXRa (NR concentration 270 nM, RXRa partner concentration 90 nM)
Summary of the method: (§1)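 On custom Agilent 4×180K arrays, double-stranded probes with 34-nt variable regions carried direct-repeat seeds, single-nucleotide variants, half-site ablations or random human genomic background. Ligand-free nuclear receptor dimers were applied for 1 h, and binding was read with antibodies against each partner (one per run). Binding z-scores come from regression-normalized fluorescence, with the random background probes as reference.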

[2] = system: LXRa:RXRa (NR concentration 270 nM, RXRa partner concentration 90 nM)
Summary of the method: as §1

[3] = system: LXRa homodimer (NR concentration 270 nM)
Summary of the method: as §1

[4] = system: LXRb:RXRa (NR concentration 270 nM, RXRa partner concentration 90 nM)
Summary of the method: as §1

[5] = system: LXRb homodimer (NR concentration 270 nM)
Summary of the method: as §1

[6] = system: PPARa:RXRa (NR concentration 270 nM, RXRa partner concentration 90 nM)
Summary of the method: as §1

[7] = system: PPARg:RXRa (NR concentration 180 nM, RXRa partner concentration 90 nM)
Summary of the method: as §1

[8] = system: PPARg:RXRa 270nM:90nM, anti-RXR (NR concentration 270 nM, RXRa partner concentration 90 nM)
Summary of the method: as §1

[9] = system: PPARg:RXRa 30nM:10nM, anti-RXR (NR concentration 30 nM, RXRa partner concentration 10 nM)
Summary of the method: as §1

[10] = system: PPARg:RXRa 90nM:30nM, anti-RXR (NR concentration 90 nM, RXRa partner concentration 30 nM)
Summary of the method: as §1

[11] = system: PPARg:RXRa DBDmut IVT, anti-RXR (DBD mutation: RXRa K156A/R161A, NR concentration 270 nM, RXRa partner concentration 90 nM)
Summary of the method: as §1

[12] = system: PPARg:RXRa IVT, anti-PPARg (NR concentration 270 nM, RXRa partner concentration 90 nM)
Summary of the method: as §1

[13] = system: PPARg DBDmut:RXRa IVT, anti-PPARg (DBD mutation: PPARg1 K132A/R137A, NR concentration 270 nM, RXRa partner concentration 90 nM)
Summary of the method: as §1

[14] = system: PPARg DBDmut IVT, anti-PPARg (DBD mutation: PPARg1 K132A/R137A, NR concentration 270 nM)
Summary of the method: as §1

[15] = system: PPARg homodimer (NR concentration 180 nM)
Summary of the method: as §1

[16] = system: PXR:RXRa (NR concentration 270 nM, RXRa partner concentration 90 nM)
Summary of the method: as §1

[17] = system: PXR homodimer (NR concentration 270 nM)
Summary of the method: as §1

[18] = system: RARa:RXR (NR concentration 270 nM, RXRa partner concentration 90 nM)
Summary of the method: as §1

[19] = system: RARa homodimer (NR concentration 270 nM)
Summary of the method: as §1

[20] = system: RARb:RXRa (NR concentration 270 nM, RXRa partner concentration 90 nM)
Summary of the method: as §1

TCTTGTAGTTCAATAGAGGTTAAGAAAGTGCGCT
PBM binding z-score [1]: 2.33
PBM binding z-score [2]: 5.37
PBM binding z-score [3]: 2.45
PBM binding z-score [4]: 3.06
PBM binding z-score [5]: 0.28
PBM binding z-score [6]: 2.28
PBM binding z-score [7]: -0.0212
PBM binding z-score [8]: 1.83
PBM binding z-score [9]: 2.94
PBM binding z-score [10]: 2.06
PBM binding z-score [11]: 1.53
PBM binding z-score [12]: 0.937
PBM binding z-score [13]: 0.563
PBM binding z-score [14]: 1.1
PBM binding z-score [15]: 1.14
PBM binding z-score [16]: 4.2
PBM binding z-score [17]: 1.73
PBM binding z-score [18]: 2.4
PBM binding z-score [19]: 0.814
PBM binding z-score [20]: 2.22

CCTACTGGGTCATCAGGTCATTGATATCAACGTT
PBM binding z-score [1]: 4.46
PBM binding z-score [2]: 3.76
PBM binding z-score [3]: 2.34
PBM binding z-score [4]: 3.19
PBM binding z-score [5]: -0.201
PBM binding z-score [6]: 4.86
PBM binding z-score [7]: 7.61
PBM binding z-score [8]: 6.52
PBM binding z-score [9]: 4.45
PBM binding z-score [10]: 5.99
PBM binding z-score [11]: 6.76
PBM binding z-score [12]: 7.36
PBM binding z-score [13]: 1.4
PBM binding z-score [14]: 0.93
PBM binding z-score [15]: 3.28
PBM binding z-score [16]: 3.76
PBM binding z-score [17]: 0.934
PBM binding z-score [18]: 4.74
PBM binding z-score [19]: 1.85
PBM binding z-score [20]: 3.9

ACAGACAGGTGATGAAGGTAACTAAGGCTATCAT
PBM binding z-score [1]: -0.0463
PBM binding z-score [2]: -0.218
PBM binding z-score [3]: -0.177
PBM binding z-score [4]: 0.0824
PBM binding z-score [5]: -0.634
PBM binding z-score [6]: 0.196
PBM binding z-score [7]: 0.606
PBM binding z-score [8]: 0.00614
PBM binding z-score [9]: 0.045
PBM binding z-score [10]: 0.0556
PBM binding z-score [11]: -0.224
PBM binding z-score [12]: 0.73
PBM binding z-score [13]: 0.827
PBM binding z-score [14]: -0.211
PBM binding z-score [15]: 0.053
PBM binding z-score [16]: 0.0666
PBM binding z-score [17]: 0.104
PBM binding z-score [18]: 0.191
PBM binding z-score [19]: 0.0422
PBM binding z-score [20]: 0.371

GCTAGTAGATCAAGGTTAAGAAAGACTAAGCTAA
PBM binding z-score [1]: 0.0668
PBM binding z-score [2]: 0.637
PBM binding z-score [3]: -0.651
PBM binding z-score [4]: 0.372
PBM binding z-score [5]: -0.999
PBM binding z-score [6]: 1.46
PBM binding z-score [7]: 1.22
PBM binding z-score [8]: 2.22
PBM binding z-score [9]: 0.524
PBM binding z-score [10]: 1.57
PBM binding z-score [11]: 1.22
PBM binding z-score [12]: 0.943
PBM binding z-score [13]: -0.176
PBM binding z-score [14]: -0.411
PBM binding z-score [15]: -0.263
PBM binding z-score [16]: 0.229
PBM binding z-score [17]: 0.0369
PBM binding z-score [18]: 0.542
PBM binding z-score [19]: 0.169
PBM binding z-score [20]: 0.561

CCTTGCGGGTCACGAGGTTATAGCACGACGAGCG
PBM binding z-score [1]: 6.38
PBM binding z-score [2]: 4.25
PBM binding z-score [3]: 0.382
PBM binding z-score [4]: 3.71
PBM binding z-score [5]: -0.139
PBM binding z-score [6]: 5.87
PBM binding z-score [7]: 7.48
PBM binding z-score [8]: 6.95
PBM binding z-score [9]: 4.06
PBM binding z-score [10]: 5.86
PBM binding z-score [11]: 5.74
PBM binding z-score [12]: 6.59
PBM binding z-score [13]: 3.45
PBM binding z-score [14]: 2.14
PBM binding z-score [15]: 3.48
PBM binding z-score [16]: 4.41
PBM binding z-score [17]: 0.214
PBM binding z-score [18]: 6.01
PBM binding z-score [19]: 0.851
PBM binding z-score [20]: 4.47

CGAACTAGGTCAAGGACAGTGAATCTCCGCACGC
PBM binding z-score [1]: 3.29
PBM binding z-score [2]: 2.29
PBM binding z-score [3]: 0.163
PBM binding z-score [4]: 1.51
PBM binding z-score [5]: -0.597
PBM binding z-score [6]: 4.64
PBM binding z-score [7]: 7.4
PBM binding z-score [8]: 6.24
PBM binding z-score [9]: 3.8
PBM binding z-score [10]: 6.11
PBM binding z-score [11]: 8.2
PBM binding z-score [12]: 8.25
PBM binding z-score [13]: 4.79
PBM binding z-score [14]: 1.98
PBM binding z-score [15]: 2.91
PBM binding z-score [16]: 1.18
PBM binding z-score [17]: -0.052
PBM binding z-score [18]: 2.3
PBM binding z-score [19]: 0.629
PBM binding z-score [20]: 3.94
